Measured values from PubChem BioAssay (NCI).
Several values for one entry are separate records, joined by “and”; a condition that tells them apart may be missing. Identical values can stand only once. About 83,000 compounds went through this panel and 20% of them were active in at least one assay; those are over-represented in the sample as a whole.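 Compound tested at a single concentration for 48 hours in 96-well plates; a percent growth value below 10 was scored as active.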 Activity calls are given as the source filed them.

test system: HCC-2998 colon; assay: NCI-60 one-dose screen, 48 h (100 = growth as untreated, 0 = no growth, -100 = all killed); settings: 0.25 µM
Procedure: Growth inhibition of the HCC-2998 human tumor cell line is measured as a screen for anti-cancer activity. Cells are grown in 96 well plates and exposed to the test compound for 48 hours. Compounds are tested at a single concentration, which is 10^-5 M for most compounds. The reported endpoint is percent growth (GI% or GIPRCNT), where numbers from 0 - 100% represent growth inhibition, and numbers from -100% - 0 represent cell death. For example, a value of 40 represents 60% growth inhibition. A value of 0 means no net growth occurred over the course of the experiment. A value of -40 indicates 40% of cells at the beginning of the experiment died by the end of the experiment. A value of -100 means all cells are dead at the end of the experiment.
NCI-60 Human Tumor Cell Lines Screen was performed using the standard one-dose NCI protocol, which is described in more detail at https://dtp.cancer.gov/discovery_development/nci-60/default.htm.
Compounds with GIPRCNT values below 10 were considered active. Activity score was based on GIPRCNT using the following formula: […]
Score is 0 for GIPRCNT values of 100 or above, 50 for GIPRCNT values of 0, and 100 for GIPRCNT values of -100.

Row | SMILES | growth
1 | CCCCCCCCCCCCCCCc1ccc(Cl)c(O)c1Cl (tested in a mixture with another compound) | 38.6% (inactive)

same assay, conditions: 1 µM

Row | SMILES | growth
2 | CNC(=O)c1cc(Oc2ccc(CC(=O)Nc3cc(C(C)(C)C)nn3C)cc2)ccn1 | 107% (inactive)

same assay, conditions: 10 µM

Row | SMILES | growth
3 | COc1ccc(Cl)cc1C(=O)NCCc1ccc(S(=O)(=O)NC(=O)NC2CCCCC2)cc1 | 126% (inactive) and 118% (inactive)
4 | Cc1[nH]c(-c2nc3ccccc3[nH]2)c(C)c1C(=O)NC(C)C1CCCCC1 (stereo not given) | 97.9% (inactive)
5 | CC#C[C@]1(O)CC[C@H]2[C@@H]3CCC4=CC(=O)CCC4=C3[C@@H](c3ccc4c(c3)OCO4)C[C@@]21C | 94.4% (inactive)
6 | CCCCCCCCCCCCCCCc1ccc(Cl)c(O)c1Cl (tested in a mixture with another compound) | 116% (inactive)
7 | CNC(=O)c1cc(Oc2ccc(CC(=O)Nc3cc(C(C)(C)C)nn3C)cc2)ccn1 | 75.3% (inactive)

same assay, conditions: 10 µM unless noted

Row | SMILES | growth
8 | Nc1ncnc2c1ncn2C1CC(O)C(CO)O1 (stereo not given) | -17.3% (active) and 119% (inactive)
9 | Nc1ccc2ccc(N)cc2c1 | 100% (inactive)
10 | Cc1cc(C)c(N)c(Br)c1 | 112% (inactive)
11 | O=[N+]([O-])c1ccccc1N(S(=O)(=O)c1ccccc1)S(=O)(=O)c1ccccc1 | 101% (inactive) and 106% (inactive)
12 | CCCCCCCCCCCCOc1ccccc1C=O | 90.2% (inactive)
13 | CCN(CC)C(=S)SSC(=S)N(CC)CC | 91.9% (inactive) and 102% (inactive)
14 | CNC(=O)c1cc(Oc2ccc(NC(=O)Nc3ccc(Cl)c(C(F)(F)F)c3)cc2)ccn1 | -25.4% (active)
15 | COc1ccc(NC(=S)Nc2ccccn2)cc1 | 101% (inactive)
16 | Nc1ccc2[nH]c(-c3ccccc3)cc(=O)c2c1 | 78.3% (inactive)
17 | CC(C)Cc1ccc(C(C)C(=O)NCc2ccc(Cn3c(=O)sn(CCCI)c3=O)cc2)cc1 (stereo not given) | 91.5% (inactive) and -69.2% (active)
18 | O=C(Nc1cccc(-n2ccc3c(NC(=O)c4ccccc4)nccc32)c1)c1ccc(Cl)c(C(F)(F)F)c1 | -27.9% (active) and 64.4% (inactive)
19 | CC(C)N=c1cc2n(-c3ccc(Cl)cc3)c3ccccc3nc-2cc1Nc1ccc(Cl)cc1 | 16.8% (inactive) and -34.4% (active) and -17.4% (active)
20 | CCOc1ccc2cc(-c3nn(CC4CCNCC4)c4ncnc(N)c34)ccc2c1 | 110% (inactive) and 49.1% (inactive)
21 | O=Nc1ccc(O)cc1 | 101% (inactive) and 104% (inactive)
22 | CNc1cc(-c2cccc(OC(F)(F)F)c2)nc2ccc(N3CCCC3)cc12 | 25.9% (inactive) and -53.7% (active) and -32.7% (active)
23 | Cc1nnc(NC/C=C/c2ccccc2)s1 | 127% (inactive) and 102% (inactive)
24 | CCOc1ccc(Nc2c3ccccc3nc3ccccc23)cc1 | 39.8% (inactive)
25 | COc1ccc(S(=O)(=O)N2CCOCC2)cc1NC(=O)c1[nH]c(C)c2c1CCCCC2=O | 102% (inactive) and 69.8% (inactive)
26 | Nc1n[nH]c(=S)n1-c1ccc(Cl)cc1 | 108% (inactive)
27 | Cn1c(=O)n(-c2ccc(C(C)(C)C#N)cc2)c2c3cc(-c4cnc5ccccc5c4)ccc3ncc21 | 1.76% (active) and 7.09% (active)
28 | CN(C)c1ccc2nc3ccc(=[N+](C)C)cc-3sc2c1 | 49% (inactive) and 36.7% (inactive) and 53.9% (inactive)
29 | COC(=O)c1nc(N)nc(C(=O)OC)c1C(=O)c1ccc(OC)cc1 | 108% (inactive) and 79.3% (inactive)
30 | CCN(CC)CCCC(C)N(Cc1ccccc1)CC(O)c1ccc(Cl)cc1 (stereo not given) | 101% (inactive)
31 | O=C(O)C1(C(=O)O)CCC1.[NH2-].[NH2-].[Pt+2] | 97.2% (inactive) and 118% (inactive)
32 | c1ccc(N(c2ccccc2)c2ccccc2)cc1 | 111% (inactive)
33 | CN1CCN(c2ccc3nc(-c4c(N)c5c(F)cccc5[nH]c4=O)[nH]c3c2)CC1 | 38.2% (inactive) and 44.8% (inactive)
34 | O=CC(O)C(O)C(O)CO (stereo not given) | 101% (inactive)
35 | CC1=C(/C=C/C(C)=C/C=C/C(C)=C/C=N/NC(=S)NC(=S)N/N=C/C=C(C)/C=C/C=C(C)/C=C/C2=C(C)CCCC2(C)C)C(C)(C)CCC1 | 57.1% (inactive) and 12.3% (inactive)
36 | CCC(C)C1(C2CCCC2)NC(=O)NC1=O (stereo not given) | 103% (inactive) and 102% (inactive)

same assay, conditions: 30 µM

Row | SMILES | growth
37 | CNC(=O)c1cc(Oc2ccc(CC(=O)Nc3cc(C(C)(C)C)nn3C)cc2)ccn1 | 101% (inactive)

same assay, conditions: 100 µM

Row | SMILES | growth
38 | COc1ccc(Cl)cc1C(=O)NCCc1ccc(S(=O)(=O)NC(=O)NC2CCCCC2)cc1 | 87.4% (inactive)
39 | Cc1[nH]c(-c2nc3ccccc3[nH]2)c(C)c1C(=O)NC(C)C1CCCCC1 (stereo not given) | -82.6% (active)
40 | CC#C[C@]1(O)CC[C@H]2[C@@H]3CCC4=CC(=O)CCC4=C3[C@@H](c3ccc4c(c3)OCO4)C[C@@]21C | -22.7% (active)
